A short description of the assay: qHTS assay for re-activators of p53 using a Luc reporter: Hit Validation with no p53 Expressed. Conditions: p53-null cells, luciferase reporter counter-screen; series mostly up to 46.1 µM. The method, boiled down:
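Counter-screen of primary hits in a cell line not transfected with p53, in Opti-MEM with 10% FBS; compounds at several concentrations (10 mM stock, 1:5; top 46.1 µM in well), 24 h at 37 deg C, 5% CO2. Luminescence read after 10 min with Amplite reagent.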
(In general: qHTS replaces the single test concentration by a dilution series.)

Inconclusive results are not listed. Where a call stands in place of a potency, no number is given. Activity calls are given as the source filed them. Calls come from the whole dose curve; as a rule, active = well fitted activation curve with a large enough effect; inconclusive = small, poorly fitted or top-dose-only effect; inactive = no such curve, though single readings can be large or run the other way.
Potency is the fitted concentration of half-maximal effect.

For `N#Cc1cccc(N=Cc2c(O)ccc3ccccc23)c1`, the Potency result is “inactive”.

Consider `C/C(=N\N=c1/scc(C)n1Cc1ccco1)c1cccc([N+](=O)[O-])c1`, for which the Potency entry is “inactive”.

Consider `O=c1oc(-c2ccc(O)c(O)c2)cc2cc(O)cc(O)c12`, for which the Potency entry was “inactive”.

For `COc1ccccc1-c1cc(C(=O)Nc2cc(C)on2)no1`, the Potency entry is “inactive”.

Regarding `C/C(=N/NC(=O)c1ccc2c(c1)OCO2)c1ccc(NC(=O)C(F)(F)F)cc1`, the Potency entry is “inactive”.

On to `Cc1ccc(C(=O)NCC(=O)N2CCCCCC2)cc1`, for which the Potency result is “inactive”.

Consider `Cc1cccc(Nc2nc(N3CCOCC3)nc(N3CCOCC3)n2)c1`, for which the Potency result is “inactive”.

Turning to `O=C(Nc1ccccc1Br)c1ccc(OC(=S)N2CCOCC2)cc1`, the Potency entry is “inactive”.

Turning to `O=C(Nc1ccc(Br)cn1)c1cccc(-c2cc3ccccc3oc2=O)c1`, the Potency result is “inactive”.

As for `CS(=O)(=O)c1ccc2nc(NC(=O)c3ccco3)sc2c1`, the Potency result was “inactive”.

`Nc1c(C(=O)c2ccc(Br)cc2)oc2ccccc12`: the Potency entry was “inactive”.

For `COc1ccc(C(=O)N=c2nc3ccccn3s2)cc1`, the Potency result is “inactive”.

For `O=C(CCc1nc(-c2ccccc2)no1)N1CCCC1`, the Potency entry is “inactive”.

On to `CC(=O)c1cccc(NC(=O)c2sc(Cl)nc2C)c1`, for which the Potency result is “inactive”.

As for `CN(C)c1cccc(C(=O)NNC(=O)CN2C(=O)C3CC=CCC3C2=O)c1` (stereo unspecified), the Potency result was “inactive”.

As to `Cc1nn2cc(-c3ccc(-c4ccccc4)cc3)nc2s1`, the Potency was 731 nM (active).

On to `COc1ccc(NC(=O)COC(=O)C23CC4CC(CC(O)(C4)C2)C3)cc1Cl`, for which the Potency result is “inactive”.

As to `N#Cc1cc2c(nc1SCC(=O)Nc1nccs1)CCCCC2`, the Potency result was “inactive”.

`O=C1/C(=C/c2ccco2)SC(=S)N1CCC(=O)N1CCCCC1CCO` (stereo unspecified): the Potency result is “inactive”.

Regarding `Cc1cc(-n2c(C)cc(C(=O)COc3cc(F)ccc3[N+](=O)[O-])c2C)no1`, the Potency result was “inactive”.

Take `Cc1nonc1NCn1nnc2ccccc21`: the Potency result is “inactive”.

With `Cc1ccc(C(=O)OCC(=O)NCC2COc3ccccc3O2)cc1` (stereo unspecified), the Potency entry was “inactive”.

With `COc1ccc(C(=O)Nc2nnc(C(F)(F)F)s2)cc1`, the Potency entry is “inactive”.

In the case of `COc1ccc([N+](=O)[O-])cc1NC(=O)C1CCCCC1C(=O)O` (stereo unspecified), the Potency result was “inactive”.

As for `Oc1ccc(N=Cc2c(O)ccc3ccccc23)cc1`, the Potency result is “inactive”.

Consider `Cc1cccc(C)c1Nc1c(-c2ccccn2)nc2ccccn12`, for which the Potency result is “inactive”.

As for `COCCN(Cc1cn[nH]c1-c1ccc2cc(OC)ccc2c1)C(C)C`, the Potency result is “inactive”.

As to `COc1ccc(-c2coc3cc(O[C@@H]4O[C@H](CO)[C@@H](O)[C@H](O)[C@H]4O)ccc3c2=O)cc1`, the Potency result was “inactive”.

`Cc1ccc(C)c(N2CCN(C(=O)CCc3nc(-c4ccccc4C(F)(F)F)no3)CC2)c1`: the Potency entry is “inactive”.

Take `O=S(=O)(CCOc1ccccc1)c1nc2ccccc2[nH]1`: the Potency result is “inactive”.

As to `O=C(Nc1cccc(O)c1)C(=O)Nc1ccccn1`, the Potency entry was “inactive”.

For `COc1cccc(/C=C2\Oc3ccc(O)cc3C2=O)c1O`, the Potency entry is “inactive”.

Consider `COc1ccc(NC(=S)NC(=NS(=O)(=O)c2ccc(Cl)cc2)c2ccccc2)cc1`, for which the Potency entry is “inactive”.

In the case of `CC(OC(=O)c1cnccn1)C(=O)Nc1nc(-c2cccc([N+](=O)[O-])c2)cs1` (stereo unspecified), the Potency entry is “inactive”.

For `Cc1ccc(S(=O)(=O)c2cn(CC(=O)Nc3ccccc3)c3ccc(F)cc3c2=O)cc1`, the Potency entry was “inactive”.

On to `C/C(=N\NC(=S)NC(C)C)c1ccc(Cl)s1`, for which the Potency result is “inactive”.

With `Oc1[nH]c2ccccc2c1C=Nc1ccc2c(c1)OCCO2`, the Potency result is “inactive”.

In the case of `COc1ccccc1NC(CC(=O)c1ccccc1)C(=O)OCC(=O)c1ccc(C)cc1` (stereo unspecified), the Potency result was “inactive”.

Turning to `CC(C)(C)NC(=O)C(c1ccc(Cl)cc1)N(CCO)C(=O)c1snc(C(N)=O)c1N` (stereo unspecified), the Potency entry was “inactive”.

As to `O=C(Cn1cc2c(n1)CCCCC2)NC1CCCCCC1`, the Potency result was “inactive”.

Take `CC(C)c1ccc2oc(-c3ccc(N)cc3)nc2c1`: the Potency entry was “inactive”.

`COc1ccccc1/C=C/C(=O)Nc1ccc2c(c1)CCC2`: the Potency is 2910 nM (active).

In the case of `O=C(COC(=O)c1ccc(F)cc1)NC1CC1`, the Potency entry is “inactive”.

Consider `CC(C)N1C(=O)CN(C2CCCCCC2)C(=O)C1c1ccccc1F` (stereo unspecified), for which the Potency entry was “inactive”.

`Cc1noc(C)c1C(=O)Nc1nc(-c2ccc(F)cc2)cs1`: the Potency entry was “inactive”.

On to `O=C(CC(=O)c1ccccc1O)c1cccc(F)c1`, for which the Potency result was “inactive”.

Consider `C=CCNc1ncnc2c1cnn2-c1ccc(Cl)cc1`, for which the Potency result was “inactive”.

As to `O=[N+]([O-])c1cc(C(F)(F)F)ccc1NCCc1c[nH]c2ccccc12`, the Potency result is “inactive”.

Consider `COc1ccc(N=C(N)SCc2ccccn2)cc1`, for which the Potency result is “inactive”.

On to `CNC(=S)N/N=C(\C)c1ccc(N2CCOCC2)cc1`, for which the Potency result was “inactive”.

`CC1CCCN(C(=O)CN2C(=O)c3ccccc3S2(=O)=O)C1` (stereo unspecified): the Potency entry is “inactive”.

Regarding `CCCCc1ccc(NC(=S)Nc2ccc(Nc3ccc(OC)cc3)cc2)cc1`, the Potency entry is “inactive”.

Consider `O=C(NC(=S)NC1CCCCC1)c1ccccc1[N+](=O)[O-]`, for which the Potency entry is “inactive”.

On to `C=CCNC(=S)N/N=C(\C)c1ccccn1`, for which the Potency entry is “inactive”.

With `O=C(CN1C(=O)NC2(CCCc3ccccc32)C1=O)c1ccc(F)cc1` (stereo unspecified), the Potency result was “inactive”.

`CC1CCc2c(sc(NC(=O)C3=COCCO3)c2C(N)=O)C1` (stereo unspecified): the Potency result is “inactive”.

`Cc1ccc2oc(C(=O)Nc3cc(C)on3)c(C)c2c1`: the Potency is 9200 nM (active).

Regarding `Cc1cccc2nc(CNc3ccc(F)cc3)cn12`, the Potency entry was “inactive”.

Take `CCc1ccc(OCC(=O)NC(NC(=S)Nc2ccccc2C)C(Cl)(Cl)Cl)cc1` (stereo unspecified): the Potency entry was “inactive”.

Consider `Cc1ccc(C(=O)Nc2ccn(C)n2)cc1`, for which the Potency entry is “inactive”.

Turning to `COc1cc(C(=O)N/N=C(\c2ccccc2)c2ccccn2)cc(OC)c1OC`, the Potency result is “inactive”.

For the compound `COc1cc(/C=C/C(=O)N2C(=O)c3cccc(N)c3C2=O)cc(OC)c1OC`, the Potency result was “inactive”.

On to `COCCn1c(C)cc(C(=O)COc2ccc(N(C)S(=O)(=O)c3ccc(C)cc3)cc2)c1C`, for which the Potency entry is “inactive”.

Regarding `COc1cccc(NC(=O)c2ocnc2C)c1`, the Potency result is “inactive”.

`CN1C(=O)C2(OCC(CO)([N+](=O)[O-])CO2)c2ccccc21` (stereo unspecified): the Potency result is “inactive”.

For the compound `CCOc1ccc(NC(=O)C(c2ccccn2)N(C(=O)CCl)c2ccc(OC)cc2)cc1` (stereo unspecified), the Potency entry is “inactive”.

For the origin of these results see PubChem BioAssay AID624331 (National Center for Advancing Translational Sciences (NCATS), 2012).
